# Measured values as given in PubChem BioAssay (EPA / NIEHS).
# Values joined by “and” are separate entries in the source; they are usually repeats but may differ in a detail not shown here. Identical values can stand only once. Records with an inconclusive call do not appear. Active and inactive are the calls of the source. The calls were made as follows: active = hit-call score of the fitted dose curve at least 0.9, where 1 is the maximum; inconclusive = response in the unintended direction; inactive = score below 0.9.
# Experiment: ACEA_ER_AUC_viability: ACEA Biosciences xCELLigence Real-Time Cell Analysis on Estrogen Receptor Agonism for Viability (AID 2283782);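 also: hit means loss of impedance signal meaning reduced cell growth or viability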
# Method in brief: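 Read-out: real-time electrical impedance (RT-CES) area under curve, loss of signal taken as reduced viability, normalized to DMSO baseline. T-47D cells, charcoal-stripped serum medium, compounds up to 100 uM final, continuous exposure, 80 h.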
SMILES,outcome,AC50
Cc1c([N+](=O)[O-])c(C)c([N+](=O)[O-])c(C(C)(C)C)c1[N+](=O)[O-],inactive,
Cc1cc(Cl)ccc1N,,80.8 µM (active) and 14.3 µM (active)
CC(C)[C@H](C(=O)OC(C#N)c1cccc(Oc2ccccc2)c1)c1ccc(OC(F)F)cc1 (some centres undefined),,38 µM (active)
O=[N+]([O-])c1ccc(Nc2ccccc2)cc1,inactive,
N#Cc1ccc(Cl)cc1,,50 µM (active)
CCN(N=O)C(N)=O,inactive,
C[N+](C)(C)Cc1ccccc1,inactive,
CCCCC(CC)C(=O)Cl (centres undefined),inactive,
CCOC(=O)c1ccccc1S(=O)(=O)NC(=O)Nc1nc(Cl)cc(OC)n1,inactive,
c1cc[c]([Sb]([c]2ccccc2)[c]2ccccc2)cc1,,50 µM (active)
CCOP(=O)(OCC)OC(=CCl)c1ccc(Cl)cc1Cl,,77.8 µM (active)
C=C(C)C(=O)OCCCCOC(=O)C(=C)C,,30.7 µM (active)
Brc1c(Br)c(Br)c(Oc2c(Br)c(Br)c(Br)c(Br)c2Br)c(Br)c1Br,inactive,
CC(C)(COCC1CO1)COCC1CO1 (centres undefined),,29.9 µM (active)
Brc1ccc(Br)cc1,inactive,
OC[P+](CO)(CO)CO,,50 µM (active)
O=C/C(Cl)=C(/Cl)C(=O)O,,73.9 µM (active)
O=[N+]([O-])c1cc([As](=O)(O)O)ccc1O,inactive,
ClCCN1CCOCC1,,31.6 µM (active)
c1ccc2sc(SNC3CCCCC3)nc2c1,,85.5 µM (active)

SMILES,outcome,AC50
O=C(Cl)OCCOCCOC(=O)Cl,inactive,
COCC(=O)N(c1c(C)cccc1C)[C@H](C)C(=O)OC,,50 µM (active)
CCCCOC(=O)COC(=O)c1ccccc1C(=O)OCCCC,inactive,
CC(C=O)Cc1ccc2c(c1)OCO2 (centres undefined),inactive,
BrCCCCBr,inactive,
CCOP(=S)(OCC)OP(=S)(OCC)OCC,inactive,
O=S(=O)(C(Cl)(Cl)Cl)C(Cl)(Cl)Cl,,5.21 µM (active)
O=C=Nc1ccc(Cl)cc1,,29.9 µM (active)
O=NN1CCCCCCC1,inactive,
CC(C)(C#N)N=NC(C)(C)C#N,inactive,
Nc1cccnc1,inactive,
C=CCN=C=S,inactive,
C=CC(=O)NC(C)(C)CC(C)=O,inactive,
O=C(O)COc1cc(Cl)c(Cl)cc1Cl,inactive,
ClCc1ccccc1CCl,,29.6 µM (active)
O=C(Cc1ccccc1)OCCc1ccccc1,,82.5 µM (active)
N#Cc1ccccc1Cl,inactive,
O=c1oc2ccccc2c(O)c1C(CC(O)c1ccc(-c2ccc(Br)cc2)cc1)c1ccccc1 (centres undefined),,22.7 µM (active)
Cc1ccccc1OP(=O)(Oc1ccccc1)Oc1ccccc1,,62.9 µM (active)
